BAZ2B block: BAZ2B (human) inhibition; Q9UIF8; AlphaScreen BAZ2B-H3K14Ac peptide displacement; Potency, µM (series often up to 114 µM), actives largely listed as inhibitors; 360,000 compounds, 4.4% hits; AID 504333; further: nearly all actives have a fitted effect of over 60% in size
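AlphaScreen displacement: compounds (up to 110uM) incubated 30 min at room temperature with a preformed 50 nM BAZ2B/50 nM biotinylated H3K14Ac peptide complex in PBS pH 7.4 with Tween-20. Donor and acceptor beads at 10 ug/mL final added, 20 min light-protected before reading.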
JMJD2A Tudor: blocks the human JMJD2A Tudor domain. O75164. Potency, µM (titrated, usually from 114 µM), usual class: inhibitors. AlphaScreen JMJD2A-Tudor / H3K4me3 peptide binding. 390,000 compounds, 4.4% hits; further: nearly all actives have a fitted effect of over 50% in size
PLK1 PBD inh: PLK1 (human) polo-box domain binding inhibition; P53350; Plk1 PBD binding of FITC phosphopeptide, fluorescence polarization; Potency, µM, actives largely listed as inhibitors; 360,000 compounds, 2.8% hits; AID 720504; further: series mostly up to about 57 µM; nearly all actives have a fitted effect of over 65% in size
HP1b chromo inh: inhibitors of HP1-beta chromodomain binding to methylated histone tails | AID 540317 | 390,000 compounds, 0.56% hits | P83916 | AlphaScreen HP1-beta / biotin-H3K9me3 peptide binding | Potency, µM (top dose mostly 114 µM), usual class: inhibitors; further: nearly all actives have a fitted effect of over 70% in size
Target sequence (P83916 whole entry, looked up): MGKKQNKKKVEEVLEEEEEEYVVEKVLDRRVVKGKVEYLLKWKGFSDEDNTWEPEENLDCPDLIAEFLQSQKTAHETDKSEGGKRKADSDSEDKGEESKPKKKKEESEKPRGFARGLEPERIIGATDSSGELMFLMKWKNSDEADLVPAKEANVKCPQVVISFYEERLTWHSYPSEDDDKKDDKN
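Compound inhibition of the preformed complex between 50 nM HP1-beta and 50 nM biotinylated H3K9me3 peptide was read by AlphaScreen. Buffer was PBS pH 7.4 with 0.01% Tween-20. Incubations ran 30 min at room temperature, with 10 ug/mL donor/acceptor beads.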
L3MBTL1 inh: blocks human L3MBTL1; Q9Y468; AlphaScreen L3MBTL1–H3K9me1 peptide binding; Potency, µM (highest dose often 57.1 µM), most hits filed as inhibitors; 230,000 compounds, 0.66% hits; further: nearly all actives have a fitted effect of over 60% in size
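L3MBTL1 (50 nM) pre-complexed 30 min with biotinylated H3(1-15)K9me1 peptide (75 nM), then compounds added for 30 min at room temperature; AlphaScreen streptavidin donor/nickel chelate acceptor beads (10 ug/mL final) read after 30 min dark incubation.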
VDR inh: vitamin D3 receptor (human) inhibition | P11473 | VDR-SRC2-3 peptide fluorescence polarization, 2 h | Potency, µM, hits mostly inhibitors | 400,000 compounds, 0.93% hits | AID 504847
Target sequence (P11473 whole entry, looked up): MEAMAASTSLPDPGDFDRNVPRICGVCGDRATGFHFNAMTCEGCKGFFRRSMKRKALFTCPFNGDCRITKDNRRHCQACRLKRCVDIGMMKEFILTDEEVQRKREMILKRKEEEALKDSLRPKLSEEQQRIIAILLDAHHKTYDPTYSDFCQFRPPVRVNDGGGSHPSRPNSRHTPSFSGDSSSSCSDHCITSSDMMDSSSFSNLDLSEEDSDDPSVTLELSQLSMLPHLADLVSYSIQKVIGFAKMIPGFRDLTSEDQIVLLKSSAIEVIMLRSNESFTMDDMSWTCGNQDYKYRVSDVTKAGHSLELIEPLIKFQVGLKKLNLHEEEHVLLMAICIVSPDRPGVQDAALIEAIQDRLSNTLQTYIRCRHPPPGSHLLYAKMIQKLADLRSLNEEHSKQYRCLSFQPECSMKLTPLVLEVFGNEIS
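Signal is fluorescence polarization, reporting how far test compounds block the interaction of VDR with the SRC2-3 coregulator peptide after a 2 h room-temperature incubation.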
Numbers stand for hits; ! = not active in a repeat. Most compounds without a hit are left out; they make up all but 6.9% or so of the library. The call rests on the fitted dose curve; in most records, active means well fitted curve in the direction sought with a large enough effect; inconclusive means small, poorly fitted or top-dose-only effect, or another doubt; inactive means no such curve, though single readings can be large; an effect the other way counts as inactive or inconclusive.

Results for Cc1ccc(S(=O)(=O)NC(C)(C)CN2CCC(Cc3ccccc3)CC2)cc1 ?
BAZ2B block: 56.2µM; JMJD2A Tudor: 39.8µM; PLK1 PBD inh: inactive; HP1b chromo inh: inactive; L3MBTL1 inh: inactive; VDR inh: inactive

What do the screens show for `COc1ccc(F)cc1S(=O)(=O)Nc1cccc(-c2ccc(N3CCCCCC3)nn2)c1`?
BAZ2B block: inactive; JMJD2A Tudor: inactive; HP1b chromo inh: inactive; VDR inh: inactive

How did COc1cccc2c1C(=O)c1c(O)c3c(c(O)c1C2=O)C[C@](O)(C(=O)CO)C[C@@H]3O[C@H]1C[C@H](N)[C@@H](O)[C@H](C)O1 do in these assays?
VDR inh: inactive

Results for COc1ccc(C(=O)NCC(c2ccc3c(c2)OCO3)N2CCN(C)CC2)cc1OC (stereo not drawn) ?
BAZ2B block: inactive; JMJD2A Tudor: inactive; HP1b chromo inh: inactive; VDR inh: inactive

Results for COc1ccc(CN(C)CC(=O)N2CCc3ccccc3C2)cc1 ?
BAZ2B block: inactive; JMJD2A Tudor: inactive; PLK1 PBD inh: inactive; HP1b chromo inh: inactive; VDR inh: inactive

Results for O=C(Oc1ccccc1)n1c(=S)oc2ccccc21 ?
BAZ2B block: inactive; JMJD2A Tudor: 20µM; PLK1 PBD inh: 21µM; HP1b chromo inh: inactive; L3MBTL1 inh: inactive; VDR inh: inactive

How did CC1CCCC2(C1)NC(=S)c1c(sc3c1CCCC3)N2 (stereo not drawn) do in these assays?
BAZ2B block: inconclusive; JMJD2A Tudor: 79µM; PLK1 PBD inh: 5.3µM; HP1b chromo inh: inconclusive; VDR inh: 40µM

How did CC(=O)NC(c1ccco1)c1cc(Cl)c2ccccc2c1O (stereo not drawn) do in these assays?
BAZ2B block: inactive; JMJD2A Tudor: inactive; HP1b chromo inh: inactive; L3MBTL1 inh: inactive; VDR inh: inactive

How did COC1CCCCC1Nc1cc(C)cc(C)c1 (stereo not drawn) do in these assays?
BAZ2B block: 35.5µM; JMJD2A Tudor: 17.8µM; PLK1 PBD inh: inactive; HP1b chromo inh: 17.8µM; VDR inh: inactive

Results for CCN(CC)Cc1cc(Nc2c3ccccc3nc3c4ccccc4n(C)c23)cc(CN(CC)CC)c1O ?
JMJD2A Tudor: 45µM; PLK1 PBD inh: inactive; HP1b chromo inh: inconclusive; VDR inh: inconclusive

Results for O=C1CCCCCCCN1Cc1ccccc1 ?
JMJD2A Tudor: inactive; PLK1 PBD inh: inactive; HP1b chromo inh: inactive; VDR inh: inactive

Results for CC(=O)c1ccc(NC(=O)NC2CC(=O)N(c3ccc4c(c3)OCCO4)C2)cc1 (stereo not drawn) ?
BAZ2B block: inactive; JMJD2A Tudor: inactive; PLK1 PBD inh: inactive; HP1b chromo inh: inactive; L3MBTL1 inh: inactive; VDR inh: inactive

What do the screens show for `COCCCn1c(C23CC4CC(CC(C4)C2)C3)n[nH]c1=S`?
BAZ2B block: inactive; JMJD2A Tudor: 7.94µM; PLK1 PBD inh: inactive; HP1b chromo inh: inactive; L3MBTL1 inh: inactive; VDR inh: inactive

How did COCCn1c(SCC(=O)N2CCCC2)nnc1C(C)C do in these assays?
BAZ2B block: inactive; JMJD2A Tudor: inactive; PLK1 PBD inh: inactive; HP1b chromo inh: inactive; L3MBTL1 inh: inactive; VDR inh: inactive

Results for O=C(Nc1cccc(O)c1)c1cc(S(=O)(=O)N2CCCC2)ccc1Cl ?
BAZ2B block: inactive; JMJD2A Tudor: inactive; PLK1 PBD inh: inactive; HP1b chromo inh: inactive; VDR inh: inactive

How did CC[C@@]1(O)C(=O)OCc2c1cc1n(c2=O)Cc2cc3c(CN(C)C)c(O)ccc3nc2-1 do in these assays?
JMJD2A Tudor: inactive; PLK1 PBD inh: 5.97µM; HP1b chromo inh: inactive; VDR inh: inactive

Results for CC(C)(C)c1ccc(C(=O)NNc2cc(N3CCOCC3)nc(N3CCOCC3)n2)cc1 ?
BAZ2B block: inconclusive; JMJD2A Tudor: inactive; PLK1 PBD inh: inactive; HP1b chromo inh: inactive; L3MBTL1 inh: inactive; VDR inh: inactive

What do the screens show for `O=C(O)CCn1nnc(-c2cccs2)n1`?
BAZ2B block: 79µM; JMJD2A Tudor: inactive; PLK1 PBD inh: inactive; HP1b chromo inh: inactive; L3MBTL1 inh: inactive; VDR inh: inactive

What do the screens show for `COC(=O)c1c(NC(=O)C2CC2)sc(C(=O)Nc2ccccc2)c1C`?
JMJD2A Tudor: inactive; PLK1 PBD inh: 27µM; HP1b chromo inh: inactive; L3MBTL1 inh: inactive; VDR inh: inactive

Results for CC[C@]12c3[nH]c4ccc(OC)cc4c3CCN1C(=O)C(CC(=O)NCc1ccc(OC)c(OC)c1)C[C@@H]2C(=O)N1CCN(C(=O)C2CC2)CC1 (stereo partly drawn) ?
JMJD2A Tudor: inactive; PLK1 PBD inh: inconclusive; HP1b chromo inh: inactive; L3MBTL1 inh: inactive; VDR inh: inactive

What do the screens show for `CCCCNc1nc2c(S(=O)(=O)c3ccc(C)c(C)c3)nnn2c2ccsc12`?
BAZ2B block: inactive; JMJD2A Tudor: inactive; HP1b chromo inh: inactive; VDR inh: inactive

Results for CN(C)C(=O)c1sccc1Oc1ccc(F)cc1[N+](=O)[O-] ?
BAZ2B block: inactive; JMJD2A Tudor: inactive; PLK1 PBD inh: 24µM; HP1b chromo inh: inactive; L3MBTL1 inh: inactive; VDR inh: inactive

How did CC(=O)Nc1ccc(CCc2nc3ccccc3[nH]2)cc1 do in these assays?
BAZ2B block: inactive; JMJD2A Tudor: inactive; PLK1 PBD inh: inactive; HP1b chromo inh: inactive; L3MBTL1 inh: inactive; VDR inh: inactive

Results for COc1ccc(N2CCN(CC(O)COc3c(OC)cccc3OC)CC2)cc1 (stereo not drawn) ?
BAZ2B block: 79µM; JMJD2A Tudor: 56µM!; PLK1 PBD inh: inactive; HP1b chromo inh: inactive; VDR inh: inactive

How did COc1cccc(/C=C2/C(=O)NN(c3ccccc3)C2=O)c1 do in these assays?
BAZ2B block: inconclusive; JMJD2A Tudor: inactive; PLK1 PBD inh: 5.3µM; HP1b chromo inh: inactive; VDR inh: inconclusive

How did COc1cc(/C=C2/SC(=S)N(Cc3ccccc3)C2=O)ccc1O do in these assays?
BAZ2B block: 40µM; JMJD2A Tudor: 40µM; PLK1 PBD inh: inactive; HP1b chromo inh: inconclusive; L3MBTL1 inh: inconclusive; VDR inh: inactive

What do the screens show for `O=C1S/C(=C\c2cccs2)C(=O)N1c1ccc(O)cc1`?
BAZ2B block: inactive; JMJD2A Tudor: inactive; PLK1 PBD inh: inactive; HP1b chromo inh: inactive; VDR inh: inactive

How did COc1ccc(NC(=O)Nc2nnc(Cc3ccc(OC)c(OC)c3)s2)cc1 do in these assays?
BAZ2B block: inactive; JMJD2A Tudor: inactive; PLK1 PBD inh: inactive; HP1b chromo inh: inactive; L3MBTL1 inh: inactive; VDR inh: inactive

What do the screens show for `O=C(O)COc1ccc(S(=O)(=O)N2CCCC2)cc1`?
BAZ2B block: inactive; JMJD2A Tudor: inactive; PLK1 PBD inh: inactive; HP1b chromo inh: inactive; L3MBTL1 inh: inactive; VDR inh: inactive

Results for COc1ccc(Cc2n[nH]c(=S)o2)cc1 ?
BAZ2B block: inactive; JMJD2A Tudor: 32µM; PLK1 PBD inh: inactive; HP1b chromo inh: inactive; L3MBTL1 inh: inactive; VDR inh: inactive

What do the screens show for `Cc1nc(Nc2nc3ccccc3o2)nc2c1CCC2`?
JMJD2A Tudor: 10µM; PLK1 PBD inh: inactive; HP1b chromo inh: inactive; L3MBTL1 inh: inactive; VDR inh: inactive

How did Cc1ccc(Nc2ccc(S(=O)(=O)N3CCOCC3)cc2[N+](=O)[O-])cc1C do in these assays?
BAZ2B block: 11µM; JMJD2A Tudor: inconclusive; PLK1 PBD inh: inactive; HP1b chromo inh: inconclusive; L3MBTL1 inh: inconclusive; VDR inh: inactive
